TEAD-YAP inh = TEAD-YAP interaction inhibition. 640,000 tested, 1.4% active. HEK-TIYL cells, TEAD-Gal4/YAP UAS-luciferase luminescence. inhibition, % at 9.12 µM; in the data active = inhibition above about 32%;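 also: 0% = median of test compound wells and 100% = reference inhibitor wells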
MITF inh = human MITF inhibition, primary screen; O75030; AlphaScreen MITF homodimerization, bead proximity signal; inhibition, % at 2.6 µM; 650,000 tested, 0.91% active; AID 1259374; in the data active = inhibition above about 50%;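 also: 0% = vehicle wells with protein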
GPR151 activ = human GPR151 activation; PathHunter beta-arrestin GPR151 cells, luminescence; 650,000 tested, 1% active; activation, % at 11.2 µM; in the data active = activation above about 4.9%;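 also: 0% = median of compound wells and 100% = cells with positive control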
FBW7 act = activators of human E3 ligase FBW7; Q969H0; AlphaScreen FBW7–phospho-cyclin E peptide binding, activator screen; normalized activity (activation), % at 26.1 µM; 650,000 tested, 0.13% active; AID 1259310; in the data active = normalized activity above about 1.9%;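 also: purified mutant Fbw7 with reduced substrate affinity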
Target sequence (Q969H0 whole entry, looked up): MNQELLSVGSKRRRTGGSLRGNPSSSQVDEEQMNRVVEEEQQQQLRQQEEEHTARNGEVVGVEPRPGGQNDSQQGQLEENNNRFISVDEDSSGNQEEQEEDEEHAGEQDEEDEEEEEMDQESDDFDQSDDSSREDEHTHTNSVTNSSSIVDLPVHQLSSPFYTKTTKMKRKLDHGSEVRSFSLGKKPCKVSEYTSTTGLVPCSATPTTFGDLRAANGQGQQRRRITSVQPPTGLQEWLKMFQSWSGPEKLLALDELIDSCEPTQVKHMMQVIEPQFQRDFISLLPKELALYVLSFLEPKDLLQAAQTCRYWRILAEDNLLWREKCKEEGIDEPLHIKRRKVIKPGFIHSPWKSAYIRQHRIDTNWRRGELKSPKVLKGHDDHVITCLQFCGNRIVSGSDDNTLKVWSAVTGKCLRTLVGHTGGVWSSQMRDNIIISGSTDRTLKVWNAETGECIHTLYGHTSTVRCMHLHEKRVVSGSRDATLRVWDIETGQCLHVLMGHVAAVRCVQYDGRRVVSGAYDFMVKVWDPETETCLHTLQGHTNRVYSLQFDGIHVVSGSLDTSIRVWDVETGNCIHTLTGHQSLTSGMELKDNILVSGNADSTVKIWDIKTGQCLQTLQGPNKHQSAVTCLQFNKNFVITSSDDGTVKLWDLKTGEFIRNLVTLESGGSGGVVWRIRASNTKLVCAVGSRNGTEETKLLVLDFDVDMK
MITF inh conf = human MITF inhibition, confirmation | shares compounds with MITF inh | AlphaScreen MITF homodimerization, biotin/His-MITF beads | inhibition, % at 2.6 µM | 4,700 tested, 16% active;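 active = inhibition above a cutoff derived from the DMSO control wells, cut at about 28% in these data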;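 also: 0% = MITF dimer wells with DMSO only; inhibitors lower the bead chemiluminescence by keeping MITF from dimerizing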
AS interf DR = AlphaScreen optical interference, dose response counter-screen | shares compounds with MITF inh | AlphaScreen optical interference counterscreen, cell-free | IC50, µM | 480 tested, 6% active | AID 1259373; call rule not given here
AlphaScreen intf2 = optically interferes with AlphaScreen signal; LysRS AlphaScreen counterscreen, signal interference, triplicate; AID 1259376; inhibition, % at 2.6 µM; 4,700 tested, 7.6% active; shares compounds with MITF inh;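 active = inhibition above a cutoff derived from the DMSO control wells, cut at about 30% in these data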
* hit, by the source's call; x = no result given. Shown are actives, neighbours in structure and some others; about 3.5% of the full set was active somewhere.

SMILES | TEAD-YAP inh | MITF inh | GPR151 activ | FBW7 act | MITF inh conf | AlphaScreen intf2 | others
O=[N+]([O-])c1ccc(S(=O)(=O)N2CCN(CCCc3ccccc3)CC2)cc1 | 1.5 | 56.3* | 0.7 | -0.1 | 13.5 | 14.9
O=C(N/N=C/c1cc(O)ccc1Br)c1cccnc1 | 66.0* | 59.1* | 0.8 | -0.7 | 87.7* | 100.3*
Cc1cc(C)cc(C(=O)OCC(=O)N2CCCC2)c1 | -8.8 | 2.9 | -0.2 | 0.3 | x | x
CC1CCCC(N2CCN(Cc3ccccc3[N+](=O)[O-])CC2)C1 (stereo not drawn) | 0.1 | 81.7* | -0.3 | -0.1 | 1.9 | -2.1
COc1cc(CN2CCN(C3CCCC(C)C3)CC2)cc(OC)c1O (stereo not drawn) | 6.0 | 74.1* | -0.4 | 0.3 | 8.7 | 25.7
CCOC(=O)/C(Cl)=N\Nc1ccccc1 | 16.1 | 31.4 | 0.4 | 0.0 | x | x
O=C(CNC1CCCCC1)Nc1ccc(CN2CCCCC2)cc1 | -7.4 | 74.5* | 1.0 | 0.1 | 5.9 | 17.6
CS(=O)(=O)N1CCN=C1SCc1ccccc1F | -10.5 | 52.4* | 1.4 | -0.3 | 13.7 | 8.2
O=C(CSc1ccc2nc(-c3ccccc3)cn2n1)NCCc1ccccc1 | -35.0 | 1.4 | -1.0 | 0.3 | x | x
COCCNCCCCOc1ccc(Cl)c(Cl)c1 | 4.1 | 57.5* | 0.1 | 0.6 | -0.6 | -5.3
N#CC(C#N)=C(N)/C(C#N)=C/c1ccc([N+](=O)[O-])o1 | 5.5 | 84.3* | 1.1 | -0.9 | 66.5* | 5.7 | AS interf DR=>6.48
C=CCNC(=O)CN1CCN(Cc2nc(-c3ccccc3)cs2)CC1 | -18.9 | 69.9* | -3.4 | -0.4 | -18.2 | 1.8
CC(=O)N1CCc2cc(Br)cc(S(=O)(=O)N(C)c3cc(C)ccc3C)c21 | -7.7 | 12.3 | -0.6 | 0.0 | x | x
Cc1cccc(NC(=O)C2CCCN2C(=O)OCc2ccccc2)c1 (stereo not drawn) | 2.5 | -5.7 | -0.9 | -0.4 | x | x
O=[N+]([O-])c1cccc(CN2CCN(S(=O)(=O)c3ccc(F)cc3)CC2)c1 | -6.3 | 57.2* | 0.2 | 0.4 | 11.1 | 16.4
CC(=O)Nc1ccc(N2C(=O)c3cc(Cl)c(Cl)cc3C2=O)cc1 | -8.4 | 1.3 | -1.1 | -0.1 | x | x
COc1ccc(N(C(=O)c2ccccc2OC)S(=O)(=O)c2ccc(Cl)cc2)cc1 | 7.9 | -3.5 | 1.9 | -0.2 | x | x
CN(Cc1ccc(F)cc1)Cc1c(C(=O)N2CCCC2)nc2sccn12 | -6.0 | 4.2 | 1.3 | -0.1 | x | x
CC(=O)C1=C(O)C(=O)N(CCC(=O)O)C1c1cccc([N+](=O)[O-])c1 (stereo not drawn) | 3.9 | 8.2 | 1.8 | -0.1 | x | x
CCOc1ccc(CN2CCN(C(=O)c3cccc(F)c3)CC2)cc1 | 18.7 | 54.6* | 0.6 | -0.2 | 10.6 | 19.2
CCOc1ccc(C(=O)NC(=S)Nc2cccnc2)cc1[N+](=O)[O-] | 27.2 | -7.0 | 0.2 | 0.0 | x | x
COc1ccc(C2/C(=C(\O)c3ccc(C)cc3)C(=O)C(=O)N2c2nnc(C)s2)cc1OC (stereo not drawn) | -2.0 | -4.5 | -0.5 | -0.2 | x | x
COc1ccc(CN2CCN(Cc3ccncc3)CC2)cc1OCc1ccccc1 | 1.1 | 63.5* | 0.7 | -0.1 | -6.2 | -1.0
COc1ccc(/C=N\NC(=O)C(O)c2ccc(Br)cc2)cc1 (stereo not drawn) | -2.8 | -11.8 | 0.9 | -0.1 | x | x
Cc1ccc2sc(-c3ccc(NS(C)(=O)=O)cc3)nc2c1 | -20.1 | 13.0 | -1.2 | 1.5 | x | x
SMILES | TEAD-YAP inh | MITF inh | GPR151 activ | FBW7 act | MITF inh conf | AlphaScreen intf2 | others
Cc1cc(Cl)ccc1NCC(=O)N/N=C/c1ccc(O)cc1 | 8.1 | 18.5 | -0.3 | 0.4 | x | x
COc1ccc(CC(=O)NCCc2sc(-c3ccc(OC)cc3)nc2C)cc1 | -11.7 | -8.2 | 1.8 | -0.3 | x | x
CCOC(=O)C1CCN(Cc2ccccc2[N+](=O)[O-])CC1 | 7.9 | 16.6 | 2.3 | -0.2 | x | x
Cc1cc(Cl)ccc1N(CC(=O)NCC1CCCO1)S(=O)(=O)c1ccccc1 (stereo not drawn) | 14.4 | 72.6* | -1.5 | 0.6 | 4.2 | 9.2
O=C1N[C@@H](Cc2ccc(O)cc2)C(=O)N2CCN(C(=O)NC3CCCCC3)C[C@H]12 | -0.7 | 69.8* | -1.0 | -0.4 | 69.2* | -4.5 | AS interf DR=>6.48
O=C1/C(=C\c2ccc(Br)cc2)SC(=Nc2ccccc2)N1Cc1ccccc1 | -9.7 | -10.5 | 0.1 | 0.0 | x | x
C/C(=N\Nc1cccc(C(=O)O)c1)c1ccccc1Br | -78.7 | 34.2 | -1.5 | -0.1 | x | x
O=C1c2cccnc2C(=O)N1c1ccc(F)cc1 | 3.1 | 51.0* | 0.8 | -1.0 | 2.2 | 15.4
N#C/C(=C\c1cccs1)C(=O)Nc1ccccc1O | -65.0 | 6.5 | -2.1 | 0.1 | x | x
COc1ccccc1N1CCN(C(=O)CN2CCN(C)CC2)CC1 | 13.9 | 54.4* | 4.6 | 0.3 | 1.8 | -0.9
COc1ccc(OCC(=O)OCC(=O)COC(=O)COc2ccc(OC)cc2)cc1 | 4.0 | 76.5* | -1.2 | -0.1 | 11.1 | 5.5
O=C(N/N=C/c1cccc(O)c1O)c1cc(-c2ccccn2)nc2ccccc12 | 28.9 | 29.6 | -0.2 | -0.7 | x | x
O=C(CN1CCCC1)NC(c1ccccc1)c1ccccc1 | -0.9 | 58.8* | -0.7 | 0.1 | 7.5 | 13.4
O=C(NCCc1ccccc1)c1nnc(-c2cccnc2)o1 | 1.6 | -5.6 | 0.0 | -0.1 | x | x
COc1cc(CNCc2cccc(OC)c2OC)cc(OC)c1 | 2.8 | 20.6 | 0.5 | 0.1 | x | x
O=C1c2ccc([N+](=O)[O-])cc2C(=O)N1CCCO | 5.3 | 14.4 | 0.5 | 0.2 | x | x
Cc1cc(OCCOCCN2CCN(C)CC2)cc(C)c1Cl | 3.0 | 62.1* | -1.5 | 0.1 | 14.3 | 14.7
CCS(=O)(=O)N1CCN(Cc2cccc(C)c2)CC1 | 1.4 | 44.9 | 0.1 | 0.1 | x | x
CN(Cc1ccn[nH]1)C(=O)c1ccc(OC2CCN(C(=O)C3CC3)CC2)cc1 | -7.2 | 13.0 | -0.3 | 0.3 | x | x
COc1ccc(OC)c(CN2CCN(Cc3ccc(OC)c(Br)c3)CC2)c1 | 4.6 | 65.7* | -0.8 | -0.2 | 10.7 | 17.8
CC(C)Oc1ccccc1OCCN(C)C | 5.2 | 75.3* | 0.4 | -0.3 | 7.1 | 14.6
CC(C)C[C@@H]1NC(=O)[C@H]2CN(C(=O)NCc3ccccc3)CCN2C1=O | 10.9 | 78.3* | -0.4 | -0.3 | 72.3* | -5.4 | AS interf DR=>6.48
Cc1c(-c2ccc(F)cc2)[n+](=O)c2c(n1[O-])CCCC2 | 10.8 | 5.4 | -0.2 | 0.1 | x | x
COc1ccc(Br)cc1CN1CCCC(C(=O)N2CCCC2)C1 (stereo not drawn) | -0.2 | 79.5* | 0.6 | -0.1 | -2.8 | 15.4
COC(=O)c1ccccc1NC(=O)c1cc(Cl)ccc1Cl | -1.1 | 3.0 | 0.9 | 0.0 | x | x
CCN(CC)CCCNCc1ccc(Cl)cc1 | -9.3 | 51.2* | -0.3 | 0.1 | -4.5 | 0.3

Source: PubChem BioAssay (The Scripps Research Institute Molecular Screening Center)
